Records with an inconclusive call do not appear. Active and inactive are the calls of the source. Calls come from the whole dose curve; as a rule, active = well fitted curve in the direction sought with a large enough effect; inconclusive = small, poorly fitted or top-dose-only effect, or another doubt; inactive = no such curve, though single readings can be large; an effect the other way counts as inactive or inconclusive.
Columns and labels:
[1] = biological target: Cellular tumor antigen p53 (Homo sapiens) (UniProt P04637); assay: Primary qHTS for small molecule compounds that upregulate eGFP-tagged delta133p53alpha (in N-terminal) cells. (AID 2060322); conditions: NCI-H358 eGFP-delta133p53alpha fluorescence, 24 h; activation: stronger effect = higher value;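 note: 0% = DMSO vehicle and 100% = reference activator; nearly all actives have a fitted effect of over 75% in size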
Chain of Cellular tumor antigen p53 (Homo sapiens) (P04637 whole entry, looked up): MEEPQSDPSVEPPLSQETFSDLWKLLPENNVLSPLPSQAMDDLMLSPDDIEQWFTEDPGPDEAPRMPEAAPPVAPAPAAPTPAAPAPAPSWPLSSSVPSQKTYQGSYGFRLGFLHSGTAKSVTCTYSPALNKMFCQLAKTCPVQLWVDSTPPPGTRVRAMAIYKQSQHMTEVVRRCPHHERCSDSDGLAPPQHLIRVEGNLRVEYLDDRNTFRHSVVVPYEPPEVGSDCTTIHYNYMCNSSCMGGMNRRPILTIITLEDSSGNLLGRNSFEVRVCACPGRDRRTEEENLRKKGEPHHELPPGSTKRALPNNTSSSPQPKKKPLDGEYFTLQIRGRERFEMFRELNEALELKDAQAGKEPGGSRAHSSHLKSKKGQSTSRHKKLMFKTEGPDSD
Outline: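 NCI-H358 cells pre-induced 24 h with 10 ng/ml doxycycline to express N-terminal eGFP-delta133p53alpha, then dosed 24 h at 37C without doxycycline; fixed, Hoechst-stained, GFP intensity by laser scanning cytometry, normalized to DMSO (0%) and 57.5 uM 5-azacytidine (100%).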

[2] = biological target: Aldehyde dehydrogenase, mitochondrial (Homo sapiens) (UniProt P05091); assay: qHTS for Inhibitors of the Aldehyde Dehydrogenase Family (ALDH2) Primary screen (AID 2061308); conditions: ALDH2 enzyme inhibition qHTS, 1536-well; series mostly up to 56 µM;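 note: plate controls were vehicle for no effect and reference inhibitor for full effect; nearly all actives have a fitted effect of over 55% in size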
[3] = biological target: Retinaldehyde dehydrogenase 3 (Homo sapiens) (UniProt P47895); assay: qHTS for Inhibitors of the Aldehyde Dehydrogenase Family (ALDH1A3) Primary screen (AID 2061315); conditions: ALDH inhibition qHTS; series mostly up to 56 µM;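 note: plate controls were DMSO vehicle for no effect and reference inhibitor for full effect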

C=C1C[C@]23C[C@H]1CC[C@H]2[C@@]12CC[C@H](O)[C@@](C)(C(=O)O1)[C@H]2[C@@H]3C(=O)O
inactive: activation [1] 5.34% | Potency [2] | Potency [3]

C[C@H]1[C@H](C)CC[C@]2(C(=O)OC3OC(CO)C(O)C(O)C3O)CC[C@]3(C(=O)O)C(=CCC4[C@@]5(C)CC[C@H](O[C@@H]6O[C@@H](C)[C@H](OC7OC(CO)C(O)C(O)C7O)[C@@H](O)[C@H]6O)C(C)(C)C5CC[C@]43C)[C@H]12 (some centres not stated)
inactive: activation [1] -9.92% | Potency [2] | Potency [3]

COc1cc(O)cc(C)c1C(=O)OC1C(CO)OC(OC2C(O)C(O)C(O)C(O)C2O)C(O)C1O (configuration not stated)
inactive: activation [1] -29% | Potency [2] | Potency [3]

CC1(C)CC[C@]2(C(=O)O[C@@H]3O[C@H](CO)[C@@H](O)[C@H](O)[C@H]3O)[C@H](O)C[C@]3(C)C(=CCC4[C@@]5(C)CC[C@H](O[C@@H]6OC[C@@H](O)[C@H](O)[C@H]6O)[C@@](C)(C(=O)O)C5CC[C@]43C)[C@@H]2C1 (some centres not stated)
inactive: activation [1] -16.8% | Potency [2] | Potency [3]

— PubChem BioAssay (NCATS)
